# Measured values from PubChem BioAssay AID1347137 (National Center for Advancing Translational Sciences (NCATS), 2019).
# This is one part of the list. Results filed as inconclusive are left out. Calls of active or inactive are those of the source. The call rests on the fitted dose curve; in most records, active means well fitted inhibition curve with a large enough effect; inconclusive means small, poorly fitted or top-dose-only effect; inactive means no such curve, though single readings can be large or run the other way.
# Assay: qHTS of pediatric cancer cell lines to identify multiple opportunities for drug repurposing: Orthogonal 3D viability screen for Daoy cells
# Details: Daoy 3D spheroid viability, PI/Hoechst imaging, 72 h; series mostly up to 30.7 µM
# Source text: Drug repurposing or repositioning has been offered as a strategy for drug development in oncology programs. This approach has special potential for childhood cancers and other rare or orphan diseases, where the expected return on new drug development has been a disincentive to pharmaceuticals. […] In this project we exploit the poly-pharmacology of drugs to discover new indications via phenotypic screening of a panel of 19 well-characterized cell lines derived from solid tumors seen in children and adolescents. The goal is to identify approved drugs with previously unrecognized anticancer properties that has the potential to reveal new mechanisms and biological processes involved in carcinogenesis or drug resistance. We employed a titration-based paradigm (quantitative high-throughput screening or qHTS), where all compounds were tested at multiple concentrations for their effect on cell viability. Concentration-response curves (CRCs) were derived directly from the primary screen, and both potency and efficacy values were used to identify compounds with robust bioactivity profiles. […] These two assays will be use to validate active compounds and assess the correlation of compound's potency in 2D vs 3D cultures on selected cell lines. Assay Submitter: Nathalia J. Martinez, National Center for Advancing Translational Sciences, National Institutes of Health, Rockville, MD, USA; email: natalia.martinez@nih.gov Shen, M et al. Quantitative high-throughput phenotypic screening of pediatric cancer cell lines identifies multiple opportunities for drug repurposing. Oncotarget 2017 Dec 19;9(4):4758-4772. PMID 29435139.
# The cells were obtained from University of North Carolina (UNC), Pediatric Preclinical Testing Program (PPT), and Coriell Institute (CI). qHTS viability in 3D culture: Cells were assayed in phenol red-free growth media at a density of 1,000 cells/well, with the exception of Daoy, and SH-N-SH which were assayed at 1,500 cells/ well. Thirty muL of cells were dispensed into 384-well, ULA, round bottom plates (Corning) using a Multidrop dispenser. […] Spheroid viability was first determined by high-content imaging using Hoechst 33342 and Propidium Iodide (PI, ThermoFisher Scientific), followed by addition of CellTiter-Glo 3D (Promega). […] Plates were incubated for 30 min at RT on a VWR microplate shaker (300 rpm) and analyzed for luminescence intensity using a ViewLux High-throughput CCD imager equipped with clear filters. […] The data were exported to Excel, and the average fluorescent intensities were used to calculate the ratio of PI over Hoechst, which was used to quantify viability. […]
row,SMILES,Potency
1,CC(NCc1ccc2c(c1)nc(NC(=O)c1ccc(-c3cn[nH]c3)s1)n2CC(C)(C)O)C(C)(C)C (centres undefined),511 nM (active)
2,C=C1C(=CC=C2CCC[C@]3(C)[C@@H]([C@H](C)C=C[C@H](C)C(C)C)CC[C@@H]23)C[C@@H](O)C[C@@H]1O,inactive
3,CC1(C)O[C@@H]2C[C@@H]3[C@H]4C[C@@H](F)C5=CC(=O)C=C[C@]5(C)[C@@]4(F)[C@@H](O)C[C@]3(C)[C@]2(C(=O)CO)O1,3620 nM (active)
4,CC[C@H]1CN2CCc3cc(OC)c(OC)cc3[C@@H]2C[C@@H]1C[C@H]1NCCc2cc(OC)c(OC)cc21,406 nM (active)
